# Where “and” joins values, the source holds several entries; their conditions need not be identical. Equal values may be shown once. Inconclusive results are not listed. Where a call stands in place of a potency, no number is given. Some compounds were tested as several samples or in several runs, with calls that do not always agree. Calls of active or inactive are those of the source. Calls come from the whole dose curve; as a rule, active = well fitted cell-killing curve with a large enough effect in the repeat runs; inconclusive = weak or mixed curves; inactive = flat fitted curve, though single readings scatter.
# Test: qHTS RealTime-Glo MT Cell Viability Assay in HepG2 cells - 24 hour (AID 1224867); note: nearly all actives have a fitted effect of over 50% in size
# Settings: RealTime-Glo luminescence; series mostly up to 76.8 µM
# Source text: U.S. Tox21 Program National Center for Advancing Translational Sciences [NCATS] NIH Chemical Genomics Center [NCGC] U.S. Environmental Protection Agency [EPA] National Institutes of Environmental Health Sciences [NIEHS] National Toxicology Program [NTP] U.S. Food and Drug Administration [FDA] Tox21 Assay Overview: Measure of cell viability is critical in the cell-base assay. Analysis of cell viability is necessary for the characterization of cell responses to cytotoxic drugs and environmental stress. A RealTime-Glo MT Cell Viability Assay to monitor cell viability in real time of continues cell culture during 40 hours of compound treatment was used to screen Tox21 10K library compounds in HepG2 cells. The RealTime-Glo MT Cell Viability Assay is a nonlytic, homogeneous, bioluminescent method to measure cell viability in real time using a simple, plate-based method. The assay involves adding NanoLuc luciferase and a cell-permeant prosubstrate to cells in culture. Viable cells reduce the proprietary prosubstrate to generate a substrate for NanoLuc luciferase. This substrate diffuses from cells into the surrounding culture medium, where it is rapidly used by the NanoLuc Enzyme to produce a luminescent signal. The signal correlates with the number of viable cells, making the assay well suited for cytotoxicity studies.
# Tox21 Assay Protocol Summary: The mixture of HepG2 cell suspension and reagents were dispensed at 600cells/6 ul/well in 1536-well tissue culture treated black solid bottom plates using a Multidrop dispenser. After the assay plates were incubated at a 37 C/5% CO2 incubator for 5 hours, 23 nL of compounds dissolved in DMSO, positive and negative controls was transferred to the assay plate by a pintool work station. The plates were incubated at 37 C for 40 hours. The luminescence intensity were measured at 0h, 8h, 16h, 24h, 32h and 40h time points using ViewLux plate reader during compound treatment.
# Potency is the fitted concentration of half-maximal effect.
SMILES,Potency,"activity change, negative = cytotoxicity"
[Cl][Hg][c]1ccccc1,2.75 µM (active),–
N#CSCc1ccccc1,inactive,–
O=C1C2(Cl)C3(Cl)C4(Cl)C(Cl)(Cl)C5(Cl)C3(Cl)C1(Cl)C5(Cl)C24Cl (stereo not given),42.9 µM (active) and 46.9 µM (active),–
CC(Cc1ccccc1)N(C)Cc1ccco1 (stereo not given),inactive,–
CCCCn1cc[n+](C)c1 (tested in a mixture with another compound),inactive,–
BrCC(Br)(Br)Br,inactive,–
C[C@]12Cc3cn[nH]c3C[C@@H]1CC[C@@H]1[C@@H]2CC[C@@]2(C)[C@H]1CC[C@]2(C)O,inactive,–
CC[C@]1(O)CC[C@H]2[C@@H]3CCC4=CCCC[C@@H]4[C@H]3CC[C@@]21C,inactive,–
COc1ccc2[nH]cc(CCN(C(C)C)C(C)C)c2c1,inactive,–
CCOP(=O)(OCC)Oc1nc(Cl)c(Cl)cc1Cl,inactive,–
CCCCON=O,inactive,–
COC(=O)c1cc(Oc2ccc(Cl)cc2Cl)ccc1[N+](=O)[O-],inactive,–
CSC1=N[C@@](C)(c2ccccc2)C(=O)N1Nc1ccccc1,inactive,–
Nc1cc(Cl)ccc1Cl,inactive,–
CC(=O)[O-].CC(=O)[O-].CC(=O)[O-].[Sb+3],–,-0.623% [at 2.72 µM] (inactive)
CCN(CC)Cc1nccn1-c1ccc([N+](=O)[O-])cc1C(=O)c1ccccc1Cl,inactive,–
O=[N+]([O-])c1ccc(CCl)cc1,inactive,–
Oc1ccc2[nH]cc(CCCCN3CC=C(c4ccccc4)CC3)c2c1,inactive,–
CCCCC(CC)COC(=O)c1ccccc1C(=O)OCC(CC)CCCC (stereo not given),inactive,–
CNC(=O)/C=C(\C)OP(=O)(OC)OC,inactive,–

SMILES,Potency,"activity change, negative = cytotoxicity"
OCC(Br)CBr (stereo not given),inactive,–
O=P(Cl)(Cl)Cl,inactive,–
CC1=C2C[C@H]3[C@@H](CC=C4C[C@@H](O)CC[C@@]43C)[C@@H]2CC[C@]12O[C@@H]1C[C@H](C)CN[C@H]1[C@H]2C,inactive,–
c1ccc2c(c1)cc1ccc3cccc4ccc2c1c34,inactive,–
N#Cc1c[nH]cc1-c1cccc2c1OC(F)(F)O2,inactive,–
COc1nc(C)nc(NC(=O)NS(=O)(=O)c2ccccc2Cl)n1,inactive,–
C[C@]12CC[C@H]3[C@@H](CCC4=CC(=O)CC[C@@H]43)[C@@H]1CC[C@@H]2OC(=O)CCc1ccco1,inactive,–
O=C(NC(=O)c1c(F)cccc1F)Nc1ccc(Oc2ccc(C(F)(F)F)cc2Cl)cc1F,inactive,–
CC(C)C(Br)C(=O)NC(N)=O (stereo not given),inactive,–
C[C@@H]1CC2=CC(=O)CC[C@@H]2[C@H]2CC[C@@]3(C)[C@@H](CC[C@]3(C)O)[C@@H]21,inactive,–
C#CC1(O)CCCCC1,inactive,–
CCN(CC)C(=S)S,inactive and 21.9 µM (active),–
O=c1c2ccccc2c(=O)c2c1cc(Cl)c1[nH]c3c([nH]c12)c(Cl)cc1c(=O)c2ccccc2c(=O)c13,inactive,–
CN1CCc2cc(Cl)c(O)cc2[C@H]2c3ccccc3CC[C@@H]21,inactive,–
O=C(O)CCCCCCNC1c2ccccc2CCc2ccccc21,inactive,–
S=C=Nc1ccccc1,inactive,–
[O-][Cl+3]([O-])([O-])O,inactive,–
CCNS(=O)(=O)C(F)(F)C(F)(F)C(F)(F)C(F)(F)C(F)(F)C(F)(F)C(F)(F)C(F)(F)F,inactive,–
O.O.O.O.O.O.O=S(=O)([O-])[O-].[Ni+2],inactive,–
O=S1OCC2C(CO1)C1(Cl)C(Cl)=C(Cl)C2(Cl)C1(Cl)Cl (stereo not given),54.9 µM (active),–
